“And” between values parts separate entries of the source, which are not always exact repeats. Equal values may be shown once. Records with an inconclusive call do not appear. Some compounds were tested as several samples or in several runs, with calls that do not always agree. The source made the active and inactive calls. Calls come from the whole dose curve; as a rule, active = well fitted curve in the direction sought with a large enough effect in the repeat runs; inconclusive = weak or mixed curves; inactive = no such curve, though single readings can be large; an effect the other way counts as inactive or inconclusive.
How the values were obtained:
[1] = qHTS RealTime-Glo MT Cell Viability Assay in HepG2 cells - 40 hour (AID 1224870); note: nearly all actives have a fitted effect of over 50% in size
In short: (§1)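 HepG2 cells mixed with RealTime-Glo MT reagents (NanoLuc plus cell-permeant prosubstrate) were seeded at 600 cells/well, incubated 5 h at 37 C/5% CO2, then pinned with compounds in DMSO; nonlytic luminescence tracked viability during 40 h treatment.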

[2] = A CellTox Green Cytotoxicity Assay to monitor cytotoxicity in HEK293 cells - 40 hour (AID 1224871); note: nearly all actives have a fitted effect of over 45% in size; note: potency is the fitted concentration of half-maximal effect
In short: (§2)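 Read-out: fluorescence of a cell-impermeant cyanine dye staining DNA of dead cells, proportional to cytotoxicity. HEK293, 600 cells/well with reagent, compound (23 nL DMSO) added after 5 h; reads at 0, 8, 16, 24, 32, 40 h.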

[3] = qHTS RealTime-Glo MT Cell Viability Assay in HEK293 cells - 16 hour (AID 1224872); note: top concentration of the series differs between compounds; nearly all actives have a fitted effect of over 50% in size
In short: (§3)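 Cells + reagent dispensed (600 cells/well, HEK293) → 5 h at 37 C/5% CO2 → 23 nL compound in DMSO pinned → 40 h at 37 C → luminescence read at 0, 8, 16, 24, 32, 40 h.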

[4] = qHTS RealTime-Glo MT Cell Viability Assay in HepG2 cells - 8 hour (AID 1224873); note: nearly all actives have a fitted effect of over 55% in size
In short: as §1

[5] = A CellTox Green Cytotoxicity Assay to monitor cytotoxicity in HEK293 cells - 24 hour (AID 1224875); note: series mostly up to about 77 µM; nearly all actives have a fitted effect of over 45% in size
In short: as §2

[6] = A CellTox Green Cytotoxicity Assay to monitor cytotoxicity in HepG2 cells - 16 hour (AID 1224876); note: nearly all actives have a fitted effect of over 45% in size
In short: (§4)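 HepG2, 600 cells/well premixed w/ CellTox Green; 5 h settle, 37 C/5% CO2; pintool cpd add (DMSO); 37 C, 40 h; fluorescence read at 0, 8, 16, 24, 32, 40 h.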

[7] = qHTS RealTime-Glo MT Cell Viability Assay in HepG2 cells - 32 hour (AID 1224877); note: nearly all actives have a fitted effect of over 55% in size
In short: (§5)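 Real-time, nonlytic viability: 600 HepG2 cells/well mixed with NanoLuc enzyme plus prosubstrate; 5 h settle, compound (DMSO) added by pintool; luminescence monitored over 40 h at 37 C.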

[8] = A CellTox Green Cytotoxicity Assay to monitor cytotoxicity in HepG2 cells - 24 hour (AID 1224878); note: nearly all actives have a fitted effect of over 45% in size
In short: as §4

[9] = A CellTox Green Cytotoxicity Assay to monitor cytotoxicity in HepG2 cells - 40 hour (AID 1224879); note: nearly all actives have a fitted effect of over 40% in size
In short: as §4

[10] = qHTS RealTime-Glo MT Cell Viability Assay in HEK293 cells - 0 hour (AID 1224880)
In short: (§6)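 Luminescence readout at each listed time point; HEK293, 600 cells/well, RealTime-Glo MT reagent added with cells; compounds pinned (23 nL in DMSO) after 5 h at 37 C; continuous culture at 37 C.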

[11] = A CellTox Green Cytotoxicity Assay to monitor cytotoxicity in HEK293 cells - 32 hour (AID 1224881); note: nearly all actives have a fitted effect of over 40% in size; note: potency is the fitted concentration of half-maximal effect
In short: as §2

[12] = A CellTox Green Cytotoxicity Assay to monitor cytotoxicity in HepG2 cells - 0 hour (AID 1224882); note: nearly all actives have a fitted effect of over 35% in size
In short: as §4

[13] = A CellTox Green Cytotoxicity Assay to monitor cytotoxicity in HEK293 cells - 8 hour (AID 1224884); note: nearly all actives have a fitted effect of over 35% in size; note: potency is the fitted concentration of half-maximal effect
In short: as §2

[14] = qHTS RealTime-Glo MT Cell Viability Assay in HEK293 cells - 24 hour (AID 1224886); note: top concentration of the series differs between compounds; nearly all actives have a fitted effect of over 50% in size
In short: as §3

[15] = qHTS RealTime-Glo MT Cell Viability Assay in HEK293 cells - 8 hour (AID 1224887); note: top concentration of the series differs between compounds; nearly all actives have a fitted effect of over 50% in size
In short: as §6

[16] = A CellTox Green Cytotoxicity Assay to monitor cytotoxicity in HEK293 cells - 16 hour (AID 1224888); note: nearly all actives have a fitted effect of over 35% in size
In short: as §2

[17] = qHTS RealTime-Glo MT Cell Viability Assay in HepG2 cells - 0 hour (AID 1224889); note: nearly all actives have a fitted effect of over 50% in size
In short: as §5

[18] = A CellTox Green Cytotoxicity Assay to monitor cytotoxicity in HepG2 cells - 32 hour (AID 1224883); note: nearly all actives have a fitted effect of over 50% in size
In short: as §4

[19] = qHTS RealTime-Glo MT Cell Viability Assay in HepG2 cells - 16 hour (AID 1224885); note: nearly all actives have a fitted effect of over 50% in size
In short: as §5

[20] = qHTS RealTime-Glo MT Cell Viability Assay in HEK293 cells - 40 hour (AID 1224874); settings: RealTime-Glo luminescence; max response: stronger effect = lower value; note: nearly all actives have a fitted effect of over 50% in size
In short: as §6
% is set by controls: 0 for no effect and ±100 for the full control effect.

O=C(O)CCCc1ccc(N(CCCl)CCCl)cc1
inactive: outcome [1] | Potency [2] | outcome [3] | outcome [4] | Potency [5] | Potency [6] | outcome [7] | Potency [8] | Potency [9] | outcome [10] | Potency [11] | Potency [12] | Potency [13] | outcome [14] | outcome [15] | Potency [16] | outcome [17]

Cc1ccccc1N
inactive: outcome [1] | Potency [2] | outcome [3] | outcome [4] | Potency [5] | Potency [6] | outcome [7] | Potency [8] | Potency [9] | outcome [10] | Potency [11] | Potency [12] | Potency [18] | Potency [13] | outcome [19] | outcome [14] | outcome [15] | Potency [16] | outcome [17]

CC(C)(C)C(=O)CCl
inactive: outcome [1] | Potency [2] | outcome [3] | outcome [4] | max response [20] 4.78% and -0.671% | Potency [5] | Potency [6] | outcome [7] | Potency [8] | Potency [9] | outcome [10] | Potency [11] | Potency [12] | Potency [13] | outcome [14] | outcome [15] | Potency [16] | outcome [17]

OC[C@@H](O)[C@H]1O[C@@H]2O[C@H](C(Cl)(Cl)Cl)O[C@@H]2[C@H]1O
inactive: outcome [1] | Potency [2] | outcome [3] | outcome [4] | max response [20] -9.36% and 2.42% | Potency [5] | Potency [6] | outcome [7] | Potency [8] | Potency [9] | outcome [10] | Potency [11] | Potency [12] | Potency [13] | outcome [19] | outcome [14] | outcome [15] | Potency [16] | outcome [17]

CN(C)C(=O)Cl
inactive: outcome [1] | Potency [2] | outcome [3] | outcome [4] | max response [20] 1.46% and 5.01% | Potency [5] | Potency [6] | outcome [7] | Potency [8] | Potency [9] | outcome [10] | Potency [11] | Potency [12] | Potency [13] | outcome [14] | outcome [15] | Potency [16] | outcome [17]

CNC(=O)O/N=C/C(C)(C)S(C)(=O)=O
inactive: outcome [1] | Potency [2] | outcome [3] | outcome [4] | max response [20] 3.09% and 0.619% | Potency [5] | Potency [6] | outcome [7] | Potency [8] | Potency [9] | outcome [10] | Potency [11] | Potency [12] | Potency [13] | outcome [19] | outcome [14] | outcome [15] | Potency [16] | outcome [17]

Clc1cnc(Oc2ccc(Oc3ncc(Cl)cc3Cl)cc2)c(Cl)c1
inactive and 34.7 µM (active): Potency [13]
inactive: outcome [1] | outcome [3] | outcome [4] | max response [20] -4.51% and -10.8% | Potency [6] | outcome [7] | Potency [8] | Potency [9] | outcome [10] | Potency [12] | outcome [14] | outcome [15] | outcome [17]
active: Potency [2] 24.5 µM | Potency [11] 27.5 µM

CN(C)C(=O)C(c1ccccc1)c1ccccc1
inactive: outcome [1] | Potency [2] | outcome [3] | outcome [4] | max response [20] 1.04% and -0.357% | Potency [5] | Potency [6] | outcome [7] | Potency [8] | Potency [9] | outcome [10] | Potency [11] | Potency [12] | Potency [13] | outcome [19] | outcome [14] | outcome [15] | Potency [16] | outcome [17]

N#CN=C(N)N
inactive: outcome [1] | Potency [2] | outcome [3] | outcome [4] | max response [20] 1.89% and 5.69% | Potency [5] | Potency [6] | outcome [7] | Potency [8] | Potency [9] | outcome [10] | Potency [11] | Potency [12] | Potency [13] | outcome [14] | outcome [15] | Potency [16] | outcome [17]
